Screens: PubChem BioAssay, National Center for Advancing Translational Sciences (NCATS)
Pf growth 48h: inhibits P. falciparum growth in the first generation, 48 h; P. falciparum luciferase growth in erythrocytes, 48 h; Potency, µM (highest dose often 28.7 µM), most hits filed as inhibitors; 310,000 tested, 5.9% active; AID 504832
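Erythrocytes infected with P. falciparum carrying an integrated firefly luciferase reporter (2% hematocrit, 0.1% parasitemia final) were exposed to compounds in RPMI 1640 with 0.5% Albumax at 37 C, 5% CO2. Growth inhibition was scored as reduced luminescence.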
NS1 inh: blocks influenza NS1 protein function. Potency, µM (doses to about 46.1 µM). 270,000 tested, 0.4% active. AID 2326; calls by dose curve; also: actives are rising curves; nearly all actives have a fitted effect of over 50% in size
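In this qHTS, NS1 from influenza A is expressed in budding yeast, where it slows growth. Cells are switched from glucose to 2% galactose medium (pH 6.0, -URA), treated with compound, and growth recovery is read at OD600.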
Cycloheximide cs: counter-screen hit for Shiga toxin inhibitors, cycloheximide | cell reporter, cycloheximide protein synthesis inhibition counterscreen | 300,000 tested, 12% active | max response, %; in the data active = max response mostly above about 13%, no sharp cut-off; inactive = mostly below about 14%; also: read at 38.3 µM for the half of the compounds with a filed dose
Pf growth 96h: P. falciparum growth inhibition at 96 hour, primary screen for plastid delayed-death inhibitors; 320,000 tested, 6.9% active; AID 504834; P. falciparum luciferase reporter growth, 96 h; Potency, µM (top dose mostly 28.7 µM), actives largely listed as inhibitors
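Plates of compound plus infected erythrocytes (2% hematocrit, 0.05% parasitemia final) incubate 96 hours, 37 C, 5% CO2. Detection reagent added; reduced luminescence from the parasites' luciferase reporter flags inhibition.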
Shiga toxin inh: Shiga toxin inhibition | Vero cells, Shiga toxin protein synthesis inhibition reporter | inhibition, % at 38.7 µM | 290,000 tested, 9.2% active; in the data active = inhibition mostly above about 28%, no sharp cut-off; inactive = mostly below about 43%
Large screens that a line does not name were inactive. Only some compounds are listed: those with a hit (about 21% of all), similar ones and a draw of the others. Unless noted, calls follow the shape of the dose curve; as a rule, active = well fitted inhibition curve with a large enough effect; inconclusive = small, poorly fitted or top-dose-only effect, or another doubt; inactive = no such curve, though single readings can be large or run the other way.

CCC(C)C(NC(=O)c1ccccc1NC(=O)c1ccco1)C(=O)NNC(=O)c1ccncc1 (configuration not stated)	Pf growth 48h 10µM, Pf growth 96h inconclusive
COC(=O)[C@H](CC(C)C)NC(=O)N1CCC(C)CC1	none
Clc1ncc(Cn2cccn2)s1	none
CCOC(=O)C1CCCN(C(=O)CN2CCN(Cc3ccc(Cl)cc3)C2=O)C1 (configuration not stated)	Pf growth 96h 1.7µM
COc1cc2c(cc1OC)CN(C(=O)CCNS(=O)(=O)c1ccc(Br)cc1)CC2	Pf growth 48h 9.28µM, Pf growth 96h inconclusive (no result: NS1 inh, Cycloheximide cs, Shiga toxin inh)
O=C(COc1ccccc1)N/N=C/c1ccc2c(c1)OCO2	none (no result: NS1 inh)
COc1ccc(-c2csc(NC(=O)CC(C)C)n2)cc1	Cycloheximide cs 48, Shiga toxin inh 84
CC1=CC(C)C(CN(CCC[N+](C)(C)C)C(=O)Nc2ccccc2)C(C)C1 (configuration not stated)	Pf growth 48h inconclusive, Pf growth 96h 12µM
C/C(=N\NC(=O)c1ccc2c(c1)OCO2)c1ccc(C(=O)O)s1	Cycloheximide cs 31, Pf growth 96h inconclusive, Shiga toxin inh 54
COc1ccc(SCCN2CCN(C)CCC2=O)cc1	NS1 inh inconclusive
C=CCn1cnc2c(c1=O)c1nc3ccccc3nc1n2-c1ccccc1	Pf growth 96h 5.9µM (no result: Pf growth 48h)
c1cncc(C(c2nnnn2C2CCCCC2)N2CCN3CCCC3C2)c1 (configuration not stated)	none
Cc1ccccc1SCC(=O)N/N=C/c1ccc(F)cc1	none
COCCNC(=O)c1ccc(CS(=O)(=O)c2ccccc2C)o1	none
Cc1ccc(NC(=O)Cn2cc([N+](=O)[O-])nc2C)cc1C	none
CN(C)c1cccc(C(=O)n2cc(C(=O)c3cc(F)ccc3O)cn2)c1	Shiga toxin inh 97
CC1CC(C)CN(C(=O)COC(=O)c2cc3ccccc3cc2O)C1 (configuration not stated)	none
CSc1cc2c(s1)c1cnn(Cc3ccccc3F)c(=O)c1n2C	none (no result: Pf growth 48h, NS1 inh, Pf growth 96h)
CCNc1ccc(N=Nc2c(C)n(C)n(-c3ccccc3)c2=O)cc1	Cycloheximide cs 21, Pf growth 96h inconclusive (no result: NS1 inh)
N#Cc1ccc(NC(=O)COC(=O)C2=COCCO2)cc1	none
O=C(N[C@@H](Cc1ccccc1)C(=O)OCc1ccccc1)c1nc[nH]c1C(=O)NC(c1ccccc1)c1ccccc1	Pf growth 48h 1.31µM, Pf growth 96h 9.28µM
Cc1ccc(NC(=O)COC(=O)Cc2c[nH]c3ccccc23)cc1F	none (no result: NS1 inh, Cycloheximide cs, Shiga toxin inh)
Cc1cccc(N(CC(=O)NC(C)(C)C)C(=O)CCC(=O)Nc2ccccn2)c1	Pf growth 96h inconclusive
COc1ccc(CNC(=O)c2ccc(C(C)(C)C)cc2)cc1	Cycloheximide cs 64.4, Shiga toxin inh 91.2
CC(C)NC(=O)[C@@H]1C[C@@]1(C)[C@@H](NC(=O)OCc1ccccc1)c1ccccc1	none
CC(C)NC(=O)COc1ccc(S(=O)(=O)N2CCCC2)cc1	Pf growth 96h 1.47µM
Cc1ccc2c(c1)c1c3n2CCN(CC(O)CNC(C)C)C3CCC1 (configuration not stated)	Pf growth 48h inconclusive, Pf growth 96h 13.1µM
C/C(CC(=O)Nc1cc(C)ccn1)=N\NC(=O)c1ccc(C)cc1	Cycloheximide cs 29.4, Shiga toxin inh 53.1
O=C(CCl)Nc1c[nH]c(=O)[nH]c1=O	Pf growth 48h 1.65µM
O=C(N/N=C/c1ccccn1)C1CC1	none (no result: Pf growth 48h)
O=C(CCc1ccccc1)NCCS(=O)(=O)N1CCN(c2ccccc2)CC1	none (no result: NS1 inh, Cycloheximide cs, Shiga toxin inh)
CC(=O)Nc1ccc(C(=O)OCc2ccccc2Cl)cc1	Cycloheximide cs 42, Shiga toxin inh 64
CCOc1cc(C2C3=C(CC(C)(C)CC3=O)N(C)C3=C2C(=O)CC(C)(C)C3)ccc1O	Pf growth 48h inconclusive (no result: Shiga toxin inh)
CCCOC(C(=O)OC1CCN(C)CC1)(c1ccccc1)c1ccccc1	Pf growth 48h 12µM, Pf growth 96h 12µM (no result: NS1 inh, Cycloheximide cs, Shiga toxin inh)
CCC(C)NC(=O)Cn1nc(Cc2ccncc2)c2ccccc2c1=O (configuration not stated)	Pf growth 96h 6.57µM
O=C(O)CSc1nnc(CNc2cccc(C(F)(F)F)c2)n1Cc1ccco1	Pf growth 96h 6.6µM
COc1ccc2[nH]cc(/C=C/c3cc[n+](C)cc3)c2c1	Pf growth 48h 1µM, Pf growth 96h 0.47µM
CCCOc1ccc(CCC(=O)N/N=C/c2ccncc2)cc1	none
Cc1ccc(NC2=CC(=O)CC(c3ccco3)C2)c(N)c1 (configuration not stated)	Pf growth 48h inconclusive, Cycloheximide cs 37, Shiga toxin inh 79
COc1ccc(C(=O)N(CC(=O)Nc2sc(C)c(C)c2C(N)=O)C2CCCC2)cc1	Pf growth 48h inconclusive, Cycloheximide cs 23
COc1ccc(/C=N/NC(=O)Cn2nnc3ccccc32)cc1OC	Cycloheximide cs 22, Shiga toxin inh 32
O=C(CCC1CCCCC1)NCCN1C2=NC[C@H](Cc3ccc(O)cc3)N2C[C@H]1Cc1ccc(O)cc1	Pf growth 48h inconclusive, Pf growth 96h inconclusive
C=CCN1C2CCCC1CC(NC(=S)Nc1ccc(Cl)cc1)C2 (configuration not stated)	Pf growth 48h inconclusive
COc1ccc(-c2ccc([C@H]3[C@@H]4C=CCC[C@@]4(C)C(=O)N3Cc3ccccc3)c(F)c2)cc1OC	Pf growth 48h inconclusive, Cycloheximide cs 37, Pf growth 96h inconclusive
C=CCN1C(=O)C(Cc2ccc(OC)cc2)S/C1=N\N=C\c1cccs1 (configuration not stated)	Pf growth 96h inconclusive (no result: Pf growth 48h)
Cc1ccc(C)c(NC(=O)CSc2nc(C)cc(C)c2C#N)c1	Pf growth 96h inconclusive
CC(C)c1ccc(CNNC(=O)c2ccccc2)cc1	Cycloheximide cs 51.7, Shiga toxin inh 75.5
COc1ccc(Nc2nc(N)nc(CSC(=S)N3CCCCC3C)n2)cc1 (configuration not stated)	Cycloheximide cs 28, Pf growth 96h inconclusive, Shiga toxin inh 65
CC(Oc1ccccc1Cl)C(=O)Nc1ccc(S(=O)(=O)Nc2nccs2)cc1 (configuration not stated)	none (no result: NS1 inh, Cycloheximide cs, Shiga toxin inh)
CCCCCCC(O)C/C=C/CCCCCCCC(=O)O (configuration not stated)	none (no result: NS1 inh, Cycloheximide cs, Shiga toxin inh)
COc1ccc(/C=C/C(=O)c2ccccc2)c(OC)c1	Cycloheximide cs 23, Shiga toxin inh 74 (no result: NS1 inh)
COc1cc2c(cc1OC)C(c1cc(OC)c(OC)c(OC)c1)NCC2 (configuration not stated)	none
CCOC(=O)c1sc(=S)n(C)c1NC(=O)c1ccccc1Cl	Pf growth 96h inconclusive
